Source: PubChem BioAssay (National Center for Advancing Translational Sciences (NCATS))
D3 antag = D3 dopamine receptor (human) antagonism; D3R cells, DiscoveRx beta-arrestin luminescence, antagonist mode; active compounds read low; max response, negative = inhibition, %; 2.5% of 360,000 active; AID 652054; in the data active = max response below about -50%; inconclusive = no clear call, values can overlap the other calls; also: % is scaled to controls: 0 for no effect and ±100 for the full control effect
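Cells expressing the human receptor were seeded at 1500 cells/well, incubated overnight at 37 degrees C in 5% CO2, then exposed to library compounds with dopamine controls for 90 minutes at 37 degrees C before luminescent detection.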
DRD3 agonist = agonists of human D3 dopamine receptor. P35462. D3R DiscoveRx beta-arrestin cells, luminescence, 90 min. max activation, %. 0.58% of 410,000 active; in the data active = max activation above about 30%; also: 0% is about no effect
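Agonist mode: compounds and dopamine controls were applied to plated cells for 90 min at 37 degrees C after an overnight attachment at 1500 cells/well. Luminescent read-out followed 30 - 60 minutes at room temperature with DiscoveRx detection reagent.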
PI4K2A inh = blocks human PI4K2A kinase activity | purified PI4K2A, ADP-Glo luminescence, 1 h; active compounds read low | 0.13% of 420,000 active | Q9BTU6 | activity change, negative = inhibition, % at 76.9 µM; in the data active = activity change below about -50%; inconclusive = mostly about -30% to -49%;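 also: -100% = wells without enzyme as full effect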
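ADP-Glo luminescence measured ADP generated by PI4K2A enzyme (4 ug/mL before mixing) with 1.2 mM PI substrate (pre-mix) and 300 microM ATP (pre-mix). Tris pH7.5 buffer with MgCl2, Triton X-100; 1 h reaction at ambient temperature.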
PI5P4K alpha inh = PI5P4K alpha (human) kinase inhibition. max response, %. P48426. 1.2% of 330,000 active. PI5P4Kalpha enzyme, ADP-Glo luminescence, 60 min; active compounds read low; active = max response of -50% or lower; inconclusive = between -30% and -50%; inactive = -30% or higher; also: value at the top dose of about 77 µM; % is scaled to controls: 0 for no effect and ±100 for the full control effect
Target sequence (P48426 whole entry, looked up): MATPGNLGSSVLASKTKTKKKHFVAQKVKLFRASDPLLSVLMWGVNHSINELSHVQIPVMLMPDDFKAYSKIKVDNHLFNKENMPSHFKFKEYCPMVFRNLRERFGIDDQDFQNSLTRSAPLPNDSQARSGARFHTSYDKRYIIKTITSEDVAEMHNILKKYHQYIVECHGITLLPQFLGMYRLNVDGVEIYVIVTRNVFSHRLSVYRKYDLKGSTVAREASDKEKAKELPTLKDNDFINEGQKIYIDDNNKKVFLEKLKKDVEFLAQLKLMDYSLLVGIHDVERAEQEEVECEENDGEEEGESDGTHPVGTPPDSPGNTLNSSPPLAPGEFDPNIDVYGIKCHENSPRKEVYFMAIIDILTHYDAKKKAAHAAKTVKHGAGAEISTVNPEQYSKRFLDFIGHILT
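Enzyme plus substrate dispensed, test compounds pinned in, then ATP (5 microM final) added. After 60 min at RT, ADP-Glo reagent 1 for 45 min and reagent 2 for 30 min preceded luminescence imaging.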
LDHA inh = blocks human lactate dehydrogenase A. 0.15% of 480,000 active. purified LDHA, NADH/diaphorase-resazurin fluorescence; active compounds read low. activity change, % (values are at about 110 or 230 µM); in the data active = activity change below about -30%; inconclusive = mostly about -25% to -30%;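 also: plate controls were DMSO wells for no effect and wells without enzyme for full effect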
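Remaining NADH was detected by diaphorase (0.133 mg/mL) converting 37 µM resazurin to fluorescent resorufin, read at 0 and 20 minutes. The preceding 5-minute room-temperature reaction used 2 nM LDHA, 0.2 mM sodium pyruvate and 0.06 mM NADH at pH 7.4.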
The depositor's hits bear a star; ? = inconclusive; . = not tested or not shown. Hits are enriched below; roughly 3.3% of the tested compounds scored in any of these assays.

SMILES	D3 antag	DRD3 agonist	PI4K2A inh	PI5P4K alpha inh	LDHA inh
COc1ccccc1OCCCn1cc(C(=O)C(F)(F)F)c2cc(Br)ccc21	.	.	.	.	14
O=C(CSC1c2ccccc2Oc2ccccc21)Nc1cccc(C(=O)O)c1	.	.	.	.	18
CN1CCN(c2nc(N)c(Br)c(Cl)n2)CC1	-69*	-2	-3	3	5
COC(=O)C1=C(c2cccc(OCc3ccccc3)c2)C[C@@H]2CC[C@H]1N2C(=O)NCc1ccc(OC)c(OC)c1	20	0	-2	3	2
O=C1NC(=O)C(=Cc2coc3ccc(O)cc3c2=O)C(=O)N1	2	11	?	-73*	-2
COc1ccc(Cc2c(O)[nH]c(=S)[nH]c2=O)cc1	0	-6	0	-56*	0
O=c1oc2ccccc2c(O)c1C(CC(O)c1ccc(-c2ccc(Br)cc2)cc1)c1ccccc1 (configuration not stated)	.	8	-4	.	.
O=C1NC(=O)C(=Cc2ccc(-c3ccc(F)cc3O)o2)C(=O)N1	?	1	?	-87*	?
CCCCn1c(O)c(C(C)=NCCN2CCCCC2)c(=O)[nH]c1=O	-71*	-8	-1	-2	-3
CN1C(=O)C(=Cc2coc3ccccc3c2=O)C(=O)N(C)C1=O	-17	-10	-15	-73*	-7
COc1ccccc1N1CCN(Cc2ccc3c(c2)OCO3)CC1	-87*	-35	3	5	?
O=C1NC(=O)N(Cc2ccccc2Cl)C(=O)/C1=C/c1cccs1	17	1	-19	?	-2
CCCCCCC(C)(C)c1ccc([C@@H]2C[C@H](O)CC[C@H]2CCCO)c(O)c1	102	70*	-1	20	3
COc1ccc2c(c1OC)CN1CCc3cc4c(cc3[C@H]1C2)OCO4	-113*	-65	-2	7	1
Cc1ccc(-n2nnnc2C2(NC3CCCCC3)CCCCC2)cc1	.	.	.	.	-5
CCN1CCN(C(=O)COc2ccc3c(=O)c(-c4ccccc4)c(C)oc3c2)CC1	.	.	.	.	-5
CCN1CCN(Cc2cc(Br)cc(Br)c2O)CC1	?	-2	-5	2	0
COC(=O)C1=C(c2cccc(OCc3ccccc3)c2)C[C@@H]2CC[C@H]1N2C(=O)NCc1ccc(Cl)cc1	-52*	2	0	3	-12
COC(=O)C1=C(c2cc3ccccc3o2)C[C@@H]2CC[C@H]1N2C(=O)NCCCOC(C)C	8	-1	-4	-3	-5
O=C1NC(=O)N(c2ccccc2F)C(=O)/C1=C/c1ccc(Oc2ccc([N+](=O)[O-])cn2)cc1	0	-11	2	-52*	-19
Cc1ccc(C)n1-c1c(C(=O)N2CCC3(CC2)OCCO3)sc2ncccc12	.	.	.	.	-3
CCOCCCNC1CC(C)CC(C)(C)C1 (configuration not stated)	.	.	.	.	-7
Cc1cccc2[nH]cc(CCN)c12	.	.	.	.	3
O=C1CC=C2C3CC4N(CCC45c4cc(O)c(O)cc4N1C25)CC3=CCBr (configuration not stated)	17	8	-15	-70*	37
O=C(O)CCCCCCCCCCO	.	.	.	.	7
SMILES	D3 antag	DRD3 agonist	PI4K2A inh	PI5P4K alpha inh	LDHA inh
Cc1cccc(N2C(=O)NC(=O)/C(=C\C=C\c3ccco3)C2=O)c1	-18	-4	?	-25	-13
CC(=NCCCO)c1c(O)[nH]c(=O)[nH]c1=O	4	15	1	6	-6
O=C1NC(=O)C(=Cc2ccc(OCCOc3ccc([N+](=O)[O-])cc3)cc2)C(=O)N1	-2	2	-24	-63*	?
C=CCOC(=O)C1=C(C)OC(N)=C(C(=O)OCC)C12C(=O)Nc1ccc(Br)cc12 (configuration not stated)	.	.	.	.	25
CN(C)CC(C(=O)Cc1ccccc1)c1ccccc1 (configuration not stated)	-63*	-22	20	2	-1
CCOC(=O)C1(CCc2ccccc2)CCN(Cc2cccc3c2OCO3)CC1	-81*	-26	2	3	1
Cc1cc(C=C2C(=O)NC(=O)NC2=O)c(C)n1-c1cccnc1	0	2	-7	-58*	-8
COc1ccc(-c2c(C)c3ccc(OC(=O)N(C)C)cc3oc2=O)cc1	.	.	.	.	-2
c1ccc(C(OCCN2CCN(c3ncccn3)CC2)c2ccccc2)cc1	-116*	-12	-3	-3	-8
CNc1cc(Cl)c2nonc2c1[N+](=O)[O-]	-109*	-19	-23	2	18
Cc1cc(/C=C2\C(=O)NC(=O)N(Cc3ccco3)C2=O)c(C)n1-c1ccc(O)cc1	9	3	?	-83*	-2
CC(NC(=O)Cn1cc(C(=O)c2ccccc2)c2ccccc21)c1ccccc1 (configuration not stated)	.	.	.	.	6
CCOC(=O)[C@]12Cc3cc(C)ccc3[C@H]1N(C1CCCCC1)C(=O)c1ccccc12	?	-5	17	-9	-1
COc1ccc(/C=C2\C(=O)NC(=S)N(C)C2=O)cc1C	-5	5	?	-57*	1
CN1CCN(c2ccc(N)cc2Cl)CC1	-60*	-14	-8	?	-2
COc1cccc(OC)c1CN1CCCC(C(=O)c2cccc(Cl)c2)C1 (configuration not stated)	-78*	-27	-1	-5	2
c1ccc(-c2nc(N3CCOCC3)s[n+]2-c2ccccc2)cc1	-3	-2	-3	-67*	-1
CCC(=O)OC1CCC2C3CCC4CC(=O)CCC4(C)C3CCC12C (configuration not stated)	.	.	.	.	4
C=CCN1C(=O)/C(=C/c2ccc(Br)s2)C(=O)NC1=S	-1	7	-6	-94*	-5
CCCCOc1ccc(C(C)=O)cc1Cc1c(O)[nH]c(=S)[nH]c1=O	-2	-2	2	-14	2
Cn1nc(-c2ccccc2)nc2c(=O)n(C)c(=O)nc1-2	.	.	.	.	25
O=C(N/N=C\C1C(=O)NC(=S)N(c2ccccc2)C1=O)c1ccc(O)cc1 (configuration not stated)	-4	5	-3	-57*	2
COC(=O)C1=C(c2c(C)noc2C)C[C@@H]2CC[C@H]1N2C(=O)NCCO	1	12	-53*	7	-4
c1ccc(CN2CCN(Cc3ccc4ccccc4c3)CC2)cc1	-69*	-15	5	-8	-16
COc1ccc(NC(=O)N(Cc2ccc3c(c2)OCO3)C2CCN(Cc3ccccc3)CC2)cc1	.	.	.	.	-2
